# Assay results taken from PubChem BioAssay (NCATS).
# “And” between values parts separate entries of the source, which are not always exact repeats. Equal values may be shown once. Results filed as inconclusive are left out. Some structures have more than one record in an assay (separate samples or runs), and their calls can disagree. The source made the active and inactive calls. Unless noted, calls come from the whole dose curve; as a rule, active = well fitted curve in the direction sought with a large enough effect in the repeat runs; inconclusive = weak or mixed curves; inactive = no such curve, though single readings can be large; an effect the other way counts as inactive or inconclusive.
# Target: Cytochrome P450 2C9 (Homo sapiens) (UniProt P11712)
# Sequence (P11712 whole entry, looked up): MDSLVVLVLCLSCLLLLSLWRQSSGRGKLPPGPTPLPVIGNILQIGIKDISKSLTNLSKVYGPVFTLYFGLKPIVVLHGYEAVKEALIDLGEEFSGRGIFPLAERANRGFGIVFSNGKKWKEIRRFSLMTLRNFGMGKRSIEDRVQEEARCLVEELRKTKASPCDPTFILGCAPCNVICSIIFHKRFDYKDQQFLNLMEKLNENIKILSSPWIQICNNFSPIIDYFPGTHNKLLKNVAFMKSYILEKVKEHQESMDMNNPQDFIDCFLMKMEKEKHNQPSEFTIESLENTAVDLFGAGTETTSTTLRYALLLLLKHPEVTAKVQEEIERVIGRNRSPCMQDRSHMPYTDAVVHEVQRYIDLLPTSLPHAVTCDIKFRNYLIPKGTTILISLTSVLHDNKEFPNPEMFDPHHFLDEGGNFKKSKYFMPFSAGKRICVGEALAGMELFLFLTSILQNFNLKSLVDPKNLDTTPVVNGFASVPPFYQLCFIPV
# Assay: Cytochrome P450 family 2 subfamily C member 9 (CYP2C9) small molecule antagonists: luciferase biochemical (cell-free) qHTS assay (AID 1645842); note: nearly all actives have a fitted effect of over 55% in size
# Settings: P450-Glo CYP2C9 enzyme assay, luciferin luminescence; series mostly up to 57.4 µM; activity change, negative = inhibition: at the top concentration
# In short: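 P450-Glo CYP2C9 system: proluciferin substrate with enzyme in mix containing 0.4% BSA, 10 min at room temperature, then NADPH regeneration solution added and incubated 1 h at 37C. Detection reagent stopped reaction; luminescence read after 20 min as RLU.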
# % is set by controls: 0 for no effect and ±100 for the full control effect; potency is the fitted concentration of half-maximal effect.
Structure (SMILES),Potency,"activity change, negative = inhibition"
O=C(Nc1ccc(Br)cc1)c1cc(Br)c(Br)s1,21.3 µM (active),–
C[C@H](NCc1ccc(OCc2ccccc2F)cc1)C(N)=O,–,-24.2% (inactive)
CCOc1ccc(C(Nc2ccccn2)c2ccc3ccc(C)nc3c2O)cc1C (stereo unspecified),4.77 µM (active),–
Clc1cc(Cl)c(OCC#CI)cc1Cl,6.01 µM (active),–
Cc1cccc(-c2[nH]c(CNc3ccccc3F)nc2-c2ccc3ncnn3c2)n1,21.3 µM (active),–
O=C1N(CC2CCCCN2)CCN1c1ccccc1 (stereo unspecified),–,-3.83% (inactive)
COc1cccc(-n2nc(C(=O)O)cc2-c2ccc(C3CCCCC3)c(Cl)c2)c1,–,4.16% (inactive)
O=S(=O)(O)c1ccc2c(N=Nc3ccc(S(=O)(=O)O)c4ccccc34)c(O)c(S(=O)(=O)O)cc2c1,12 µM (active),–
CC1(C)C(=O)C(C)(C)c2cc(C(=O)Nc3ccc(C(=O)O)cc3)ccc21,–,-7.8% (inactive)
COC(=O)C1=C(C#N)NC(C)=C(C(=O)OC(C)C)C1c1cccc([N+](=O)[O-])c1 (stereo unspecified),1.07 µM (active),–
COc1c(C)c(C(=O)c2ccc(N)c(C(=O)O)c2)n2ccccc12,12 µM (active) and 10.7 µM (active),–
CC(=O)OCC(=O)[C@@]12OC3(CCCC3)O[C@@H]1C[C@H]1[C@@H]3CCC4=CC(=O)C=C[C@]4(C)[C@@]3(F)[C@@H](O)C[C@@]12C,13.5 µM (active),–
O=C1C[C@@H](c2ccc(O)cc2)Oc2cc(O)ccc21,12 µM (active),–
O=C(NC[C@H](O)CN1CCc2ccccc2C1)c1cc(NC2COC2)ncn1,–,-9.75% (inactive)
O=C(O)CCC(=O)C(=O)O,–,-14.5% (inactive)
CCCCC(C)(O)C/C=C/[C@H]1[C@H](O)CC(=O)[C@@H]1CCCCCCC(=O)OC (stereo partly specified),2.68 µM (active),–
O=C(c1ccc(F)cc1)C1CCN(CCn2c(=O)nc3n(c2=O)CCCC3)CC1,–,-3.37% (inactive)
CCn1c2ccccc2c2cc(CNC)ccc21,–,-12.1% (inactive)
CC(C)(C)c1cc(CN2CCN(CC(O)c3ccc(Cl)cc3)CC2)cc(C(C)(C)C)c1O (stereo unspecified),8.49 µM (active),–
O=C(O)c1cc(=O)c2c3nc4ccccc4oc-3cc(=O)c2[nH]1,26.8 µM (active),–

Structure (SMILES),Potency,"activity change, negative = inhibition"
O=S(=O)(Nc1ccc(C(O)(C(F)(F)F)C(F)(F)F)cc1)c1cccs1,1.9 µM (active),–
C[C@H]1CN(C[C@H](Cc2ccccc2)C(=O)NCC(=O)O)CC[C@@]1(C)c1cccc(O)c1,–,3.63% (inactive)
O=C1CC(c2ccc([N+](=O)[O-])cc2)=NN1c1ccccc1,13.5 µM (active),–
OCC(S)CS (stereo unspecified),2.68 µM (active),–
CNc1nc(Nc2cnn([C@H]3CCN(C4COC4)C[C@@H]3F)c2Cl)ncc1C(F)(F)F,2.68 µM (active),–
O=C(O)c1ccc(CCCc2ccc(OCCc3ccc(F)cc3)cc2)o1,–,-21.2% (inactive)
Cn1c(=O)cc(N2CCCC(N)C2)n(Cc2ccccc2C#N)c1=O (stereo unspecified),–,-37.6% (inactive)
COc1cccc2c1CCC[C@H]2CN(C)CCc1ccc2ccoc2c1,0.425 µM (active),–
N#Cc1ccc2[nH]c(O)c(-c3ccc(CN4CCOCC4)cn3)c2c1,inactive and 16.9 µM (active),–
Nc1nc(N)c2nc(CNc3ccc(C(=O)N[C@@H](CCC(=O)O)C(=O)O)cc3)cnc2n1,–,-17.4% (inactive)
C[C@@H]1[C@H](O)[C@@H](C)/C=C/C=C\C=C\C=C\C=C\C=C\C=C\[C@H](O[C@@H]2O[C@H](C)[C@@H](O)[C@H](N)[C@@H]2O)C[C@@H]2O[C@](O)(C[C@@H](O)C[C@@H](O)[C@H](O)CC[C@@H](O)C[C@@H](O)CC(=O)O[C@H]1C)C[C@H](O)[C@H]2C(=O)O (stereo in doubt),–,-18.2% (inactive)
CCOC(=O)c1c(C)nn(-c2cccc([N+](=O)[O-])c2)c1C,1.07 µM (active),–
O=C(NCc1ccc(OC(F)(F)F)cc1)C1c2ccccc2C(=O)N1C1CCOCC1 (stereo unspecified),12 µM (active),–
COC(=O)CCC(=O)CN,–,14.2% (inactive)
CNC(=O)COC(=O)NCCC1CCN(c2cccc(C)n2)CC1,–,-2.65% (inactive)
c1ccc(C(OC2CCN(CCCc3nn[nH]n3)CC2)c2ccccc2)cc1,–,-3% (inactive)
O=c1ccn([C@@H]2O[C@H](CO)[C@@H](O)[C@H]2O)c(=O)[nH]1,–,15.2% (inactive)
CC[C@@H](c1ccc(F)c(F)c1)n1c(C(=O)OC)c(-c2ccno2)[nH]c1=S,0.756 µM (active),–
CCC(=O)NS(=O)(=O)c1ccc(-c2c(-c3ccccc3)noc2C)cc1,6.74 µM (active),–

# Tested on: not listed separately
# Assay: Primary qHTS for inhibitors of nuclear receptor binding SET domain protein 2 (NSD2) in an isogenic RCH-ACV NSD2 p.E1099K mutant (9B) (AID 1645876; active = well fitted curve in the direction sought with a large enough effect; an effect the other way counts as inactive or inconclusive; note: nearly all actives have a fitted effect of over 70% in size)
# Settings: RCH-ACV (leukaemia line) NSD2 E1099K (9B) viability, CellTiter-Glo, 72 h; series mostly up to 44.9 µM; activity change, negative = viability loss: at the top concentration
Structure (SMILES),"activity change, negative = viability loss",outcome,Potency
C[C@H](NCc1ccc(OCc2ccccc2F)cc1)C(N)=O,-4.38% (inactive),–,–
O=C1N(CC2CCCCN2)CCN1c1ccccc1 (stereo unspecified),–,inactive,–
COc1cccc(-n2nc(C(=O)O)cc2-c2ccc(C3CCCCC3)c(Cl)c2)c1,-13% (inactive),–,–
CC1(C)C(=O)C(C)(C)c2cc(C(=O)Nc3ccc(C(=O)O)cc3)ccc21,-15.1% (inactive),–,–
COc1c(C)c(C(=O)c2ccc(N)c(C(=O)O)c2)n2ccccc12,–,–,inactive
O=C(NC[C@H](O)CN1CCc2ccccc2C1)c1cc(NC2COC2)ncn1,-22.3% (inactive),–,–
O=C(c1ccc(F)cc1)C1CCN(CCn2c(=O)nc3n(c2=O)CCCC3)CC1,-7.85% (inactive),–,–
CCn1c2ccccc2c2cc(CNC)ccc21,–,–,23 µM (active)
C[C@H]1CN(C[C@H](Cc2ccccc2)C(=O)NCC(=O)O)CC[C@@]1(C)c1cccc(O)c1,–,inactive,–
O=C1CC(c2ccc([N+](=O)[O-])cc2)=NN1c1ccccc1,-22.9% (inactive),–,–
Cn1c(=O)cc(N2CCCC(N)C2)n(Cc2ccccc2C#N)c1=O (stereo unspecified),–,inactive,–
CCOC(=O)c1c(C)nn(-c2cccc([N+](=O)[O-])c2)c1C,-4.93% (inactive),–,–
O=C(NCc1ccc(OC(F)(F)F)cc1)C1c2ccccc2C(=O)N1C1CCOCC1 (stereo unspecified),4.6% (inactive),–,–
CNC(=O)COC(=O)NCCC1CCN(c2cccc(C)n2)CC1,-3.9% (inactive),–,–
c1ccc(C(OC2CCN(CCCc3nn[nH]n3)CC2)c2ccccc2)cc1,1.47% (inactive),–,–
O=c1ccn([C@@H]2O[C@H](CO)[C@@H](O)[C@H]2O)c(=O)[nH]1,3.26% (inactive),–,–
CCC(=O)NS(=O)(=O)c1ccc(-c2c(-c3ccccc3)noc2C)cc1,–,–,inactive
